An excerpt weighted towards active compounds, which were near 3% of everything screened.
KDM5B inh = blocks human KDM5B histone demethylase activity. Potency, µM (highest dose often 57.7 µM), most hits filed as inhibitors. Q9UGL1. KDM5B demethylase, FDH-coupled NADH fluorescence (FDH is formaldehyde dehydrogenase). actives 2.6% (n = 220,000); also: potency is read from the fitted curve at half-maximal effect; 0% is about no effect; nearly all actives have a fitted effect of over 70% in size
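Coupled FDH/NAD⁺ fluorescence readout. KDM5BΔAP 200 nM final; compound titration, 10 min RT preincubation; substrate mix 12.5 µM H3K4me3, 25 µM 2-OG, 50 µM Fe(II), 100 µM ascorbate, 0.25 mM NAD⁺, 0.25 U/mL FDH; ΔRFU over 30 min.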
SNCA viab count = cell viability loss counter-screen; HEK-293-SNCA-luc viability, GF-AFC fluorescence, 24 h; Potency, µM (highest dose often 57.1 µM), without a hit: top-dose activity change, negative = cytotoxicity, usual class: cytotoxic; actives 0.12% (n = 150,000);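 also: potency is read from the fitted curve at half-maximal effect; 0% = DMSO-treated cells and -100% = medium-only wells without cells; nearly all actives have a fitted effect of over 30% in size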
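Cytotoxicity counterscreen: after 24 h compound treatment of genome-edited SNCA-luciferase HEK-293 cells, live-cell protease substrate GF-AFC read by fluorescence after 30 min; activity scaled between DMSO (0%) and medium-only (-100%), curves Hill-fitted.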
SNCA expr inhib = inhibitors of alpha-synuclein (SNCA) gene expression; actives 0.17% (n = 140,000); Potency, µM (series often up to 57.2 µM), inactives show top-dose activity change, negative = inhibition, actives largely listed as inhibitors; AID 1671194; HEK-293 SNCA-luciferase knock-in, luminescence, 24 h;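 also: potency is read from the fitted curve at half-maximal effect; plate controls were DMSO cells for no effect and cell-free wells for full effect; nearly all actives have a fitted effect of over 45% in size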
IP6K1 inhibitor = IP6K1 kinase inhibition; activity change, % (series mostly up to about 58 µM); IP6K1 kinase, ADP-Glo luminescence, 2 h; active compounds read low; actives 0.81% (n = 140,000); Q92551; in the data active = activity change below about -25%; also: % is scaled to controls: 0 for no effect and ±100 for the full control effect
Target sequence (Q92551 whole entry, looked up): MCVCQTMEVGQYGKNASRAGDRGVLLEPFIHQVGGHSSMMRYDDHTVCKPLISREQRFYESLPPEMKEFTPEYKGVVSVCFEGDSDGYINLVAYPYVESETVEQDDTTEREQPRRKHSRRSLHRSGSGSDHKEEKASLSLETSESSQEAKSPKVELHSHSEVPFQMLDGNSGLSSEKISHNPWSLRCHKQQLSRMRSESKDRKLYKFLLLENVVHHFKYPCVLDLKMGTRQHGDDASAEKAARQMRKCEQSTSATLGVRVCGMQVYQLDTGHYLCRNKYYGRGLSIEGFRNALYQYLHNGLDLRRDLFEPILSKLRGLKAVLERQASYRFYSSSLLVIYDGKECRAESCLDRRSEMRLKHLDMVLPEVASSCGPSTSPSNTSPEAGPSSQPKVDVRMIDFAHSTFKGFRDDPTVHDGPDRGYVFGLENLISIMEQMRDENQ
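ADP-Glo luminescence measures ADP made by human IP6K1 during a 2 h RT reaction with ATP/IP6 (mix at 1.3 mM/130 uM); top library doses 57.5 and 19.1 uM final.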
Active calls of the source: *; [ ] = remark or other dose. Unless noted, calls follow the shape of the dose curve; as a rule, active = well fitted curve in the direction sought with a large enough effect; inconclusive = small, poorly fitted or top-dose-only effect, or another doubt; inactive = no such curve, though single readings can be large; an effect the other way counts as inactive or inconclusive.

How did O=C(O)CCC(=O)N1C[C@@H]2C[C@H](C1)c1ccc(-c3ccc(Cl)cc3)c(=O)n1C2 do in these assays?
KDM5B inh: 35µM*; SNCA viab count: 0%[87.6 µM]; SNCA expr inhib: inconclusive; IP6K1 inhibitor: -1

How did O=C(NCc1ccccc1)[C@H]1CN2CCC1C[C@@H]2Cn1cc(-c2ccccc2)nn1 (some centres undefined) do in these assays?
KDM5B inh: inactive; SNCA viab count: 8%[87.6 µM]; SNCA expr inhib: 14%[87.6 µM]; IP6K1 inhibitor: 16

How did COc1ncc(-c2cnc3[nH]cc(CC(=O)N4CCN(C)CC4)c3c2)cn1 do in these assays?
KDM5B inh: inactive; SNCA viab count: -2%[87.6 µM]; SNCA expr inhib: 12%[87.6 µM]; IP6K1 inhibitor: 12

How did Cc1nc(-c2ccco2)cc([C@H]2CN3CC[C@H]2C[C@@H]3CNC(=O)c2cccs2)n1 do in these assays?
KDM5B inh: inconclusive; SNCA viab count: -5%[87.6 µM]; SNCA expr inhib: 29%[87.6 µM]; IP6K1 inhibitor: 17

Results for CC(C)(NC(=O)[C@@H](N)Cc1ccc(O)cc1)C(=O)N[C@@H](Cc1cc2ccccc2[nH]1)C(=O)N[C@@H](Cc1ccccc1)C(=O)O ?
SNCA viab count: 14%[12.5 µM]; IP6K1 inhibitor: -1

What do the screens show for `Cc1ncc2c(c1CNCC1(O)CNCCOC1)CCNC2` (centres undefined)?
KDM5B inh: 28µM*; SNCA viab count: -7%; SNCA expr inhib: inconclusive; IP6K1 inhibitor: 12

Results for COc1cc2c(cc1OCc1ccccc1)N([S+](=O)([O-])c1cccnc1)CC21CCN(C)CC1 ?
KDM5B inh: inactive; SNCA viab count: -19%; SNCA expr inhib: 0%; IP6K1 inhibitor: 6

Results for O=C(O)COCC(=O)N1C[C@@H]2C[C@H](C1)c1ccc(-c3cc4ccccc4s3)c(=O)n1C2 ?
KDM5B inh: inconclusive; SNCA viab count: 5%; SNCA expr inhib: 50%; IP6K1 inhibitor: 48

What do the screens show for `O=c1ccc(-c2cccs2)c2n1C[C@H]1C[C@@H]2CN(S(=O)(=O)c2cccs2)C1`?
KDM5B inh: 32µM*; SNCA viab count: 5%[87.6 µM]; SNCA expr inhib: 32%[87.6 µM]; IP6K1 inhibitor: 3

How did CN1CCN(C(=O)Cc2c[nH]c3ncc(-c4cccc(Cl)c4)cc23)CC1 do in these assays?
KDM5B inh: 35µM*; SNCA viab count: -5%[87.6 µM]; SNCA expr inhib: 4%[87.6 µM]; IP6K1 inhibitor: -21

How did CCCS(=O)(=O)Nc1ccc(=O)n2c1[C@@H]1C[C@@H](CN(S(=O)(=O)c3ccc(OC)cc3)C1)C2 do in these assays?
KDM5B inh: 22µM*; SNCA viab count: 0%; SNCA expr inhib: 2%; IP6K1 inhibitor: 8

What do the screens show for `Cc1ccc2c(n1)N(C)[C@H](CO)CCN(CCC(C)C)C2`?
KDM5B inh: 32µM*; SNCA viab count: 3%[87.6 µM]; SNCA expr inhib: 12%[87.6 µM]; IP6K1 inhibitor: -6

How did CC1=CC2/C=C(\C)CCCC(O)/C=C/C(=O)OC23C(=O)NC(CC(C)C)C3C1C (centres undefined) do in these assays?
SNCA viab count: -23%; IP6K1 inhibitor: -10

Results for CC(C)N1CC2CCC(C1)N2Cc1ccc(-c2cncnc2)cc1 ?
KDM5B inh: inactive; SNCA viab count: 5%[87.6 µM]; SNCA expr inhib: 12%[87.6 µM]; IP6K1 inhibitor: -10

Results for COCCC(=O)N1CCC2(CC1)C(=O)Nc1cc(Oc3cccc(N(C)C)c3)c(OC)cc12 ?
KDM5B inh: inactive; SNCA viab count: 0%; SNCA expr inhib: 10%; IP6K1 inhibitor: -4

How did Cc1noc(C)c1-c1cnc2[nH]cc(CC(=O)N3CCN(C)CC3)c2c1 do in these assays?
KDM5B inh: 28µM*; SNCA viab count: 6%[87.6 µM]; SNCA expr inhib: 53%[87.6 µM]; IP6K1 inhibitor: 4

Results for CN1CCN(C(=O)Cc2c[nH]c3ncc(-c4ccc(Cl)cc4)cc23)CC1 ?
KDM5B inh: 32µM*; SNCA viab count: 3%[87.6 µM]; SNCA expr inhib: -15%[87.6 µM]; IP6K1 inhibitor: -10

Results for COc1ccc(NC(=O)OC[C@H]2C[C@@H]3CCN2C[C@@H]3c2cc(-c3ccc(N(C)C)cc3)nc(C)n2)cc1 ?
KDM5B inh: inactive; SNCA viab count: inconclusive; SNCA expr inhib: inconclusive; IP6K1 inhibitor: 12

Results for Cc1nc(-c2ccco2)cc([C@H]2CN3CC[C@H]2C[C@@H]3CNC(=O)Cc2cccs2)n1 ?
KDM5B inh: 18µM*; SNCA viab count: 0%[87.6 µM]; SNCA expr inhib: 20%[87.6 µM]; IP6K1 inhibitor: 7

Results for COc1ccccc1-c1cc([C@H]2CN3CC[C@H]2C[C@@H]3CNS(=O)(=O)c2ccc(NC(C)=O)cc2)nc(C)n1 ?
KDM5B inh: 32µM*; SNCA viab count: -21%; SNCA expr inhib: -2%; IP6K1 inhibitor: -3

How did COc1ccccc1-c1cc([C@H]2CN3CC[C@H]2C[C@@H]3COC(=O)NC2CCCCC2)nc(C)n1 do in these assays?
KDM5B inh: 28µM*; SNCA viab count: -12%; SNCA expr inhib: inconclusive; IP6K1 inhibitor: 9

What do the screens show for `O=C1NCCCCCN(Cc2cccnc2)[C@H]2CCC[C@@H]12`?
KDM5B inh: inconclusive; SNCA viab count: 4%; SNCA expr inhib: 9%; IP6K1 inhibitor: -5

Results for O=C(c1ccncc1)N1C[C@@H]2C[C@H](C1)c1ccc(-c3cccc(C(F)(F)F)c3)c(=O)n1C2 ?
KDM5B inh: 28µM*; SNCA viab count: -10%; SNCA expr inhib: 1%; IP6K1 inhibitor: 11

How did CC(=O)N1[C@H]2CC[C@@H]1c1cnc(-c3ccccc3)nc1C2 do in these assays?
KDM5B inh: inactive; SNCA viab count: 9%; SNCA expr inhib: 15%; IP6K1 inhibitor: 40

What do the screens show for `Cc1ncc2c(n1)C[C@@H]1CC[C@H]2N1C(=O)NCCc1ccccc1`?
SNCA viab count: 17%; SNCA expr inhib: -7%; IP6K1 inhibitor: -8

What do the screens show for `COc1ccc(CCC(=O)N2[C@H]3CC[C@@H]2c2cnc(-c4ccc(F)cc4)nc2C3)cc1`?
KDM5B inh: inactive; SNCA viab count: -10%; SNCA expr inhib: -6%; IP6K1 inhibitor: 37

Results for Ic1ccccc1CNC1C2CCN(CC2)C1C(c1ccccc1)c1ccccc1 (centres undefined) ?
SNCA viab count: 22µM*; SNCA expr inhib: inconclusive

Results for O=C(NC1CCCCC1)OC[C@H]1C[C@@H]2CCN1C[C@@H]2c1cc(C2CCCC2)nc(-c2ccncc2)n1 ?
KDM5B inh: inconclusive; SNCA viab count: -19%; SNCA expr inhib: -26%; IP6K1 inhibitor: 10

How did CSc1ccc(-c2ccc(=O)n3c2[C@@H]2C[C@@H](CN(S(C)(=O)=O)C2)C3)cc1 do in these assays?
KDM5B inh: 35µM*; SNCA viab count: 2%[87.6 µM]; SNCA expr inhib: 19%[87.6 µM]; IP6K1 inhibitor: -1

How did O=C(c1ccccc1)N1C[C@@H]2C[C@H](C1)c1ccc(-c3cccc(C(F)(F)F)c3)c(=O)n1C2 do in these assays?
KDM5B inh: 25µM*; SNCA viab count: 0%; SNCA expr inhib: -5%; IP6K1 inhibitor: 10

Results for CCn1cc(CN2CCN(C(=O)Cc3cccs3)CC2)ccc1=O ?
KDM5B inh: 13µM*; SNCA viab count: -14%; SNCA expr inhib: 21%; IP6K1 inhibitor: 1
